Test results reported in the supplement of paper PMC6992640.
± gives the standard deviation of the averaged measurements.

Assays:
Assay in all cases: cell viability (% of vehicle); higher = less cytotoxic
Conditions in all cases: 10 µM; 72 h
[1] = test system: HCI01 (cells of a triple-negative basal-like breast cancer xenograft)
[2] = test system: HCI03 (cells of an ER-positive luminal breast cancer xenograft)
[3] = test system: HCI09 (cells of a triple-negative luminal androgen receptor type breast cancer xenograft)
[4] = test system: HCI11 (cells of an ER-positive luminal breast cancer xenograft)
[5] = test system: HCI13 (cells of an ER-positive luminal breast cancer xenograft)
[6] = test system: HCI16 (cells of a triple-negative basal-like breast cancer xenograft)
[7] = test system: UCD52 (cells of a triple-negative basal-like breast cancer xenograft)
[8] = test system: WHIM2 (cells of a triple-negative basal-like breast cancer xenograft)
[9] = test system: WHIM30 (cells of a triple-negative basal-like breast cancer xenograft)
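Also: PDX cells carrying CMV promoter-driven luciferase, viability read as total photon flux per second by IVIS imaging following D-luciferin, vehicle control 0.1% DMSO.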

| Structure (SMILES) | cell viability [1] | cell viability [2] | cell viability [3] | cell viability [4] | cell viability [5] | cell viability [6] | cell viability [7] | cell viability [8] | cell viability [9] |
| --- | --- | --- | --- | --- | --- | --- | --- | --- | --- |
| N#Cc1ccc(C(c2ccc(C#N)cc2)n2cncn2)cc1 [Letrozole] | 111 ± 7.6 | 99.1 | 98.4 ± 3.9 | 102 | 88.2 ± 5.6 | 99.1 | 126 ± 15 | 73.7 ± 21 | 126 ± 8.4 |
| O=S(=O)(O)NC1CCCCC1 [Cyclamic acid] | 91.4 ± 14 | 118 | 94.4 ± 2 | 91.9 | 58.1 ± 1.3 | 121 | 88.7 ± 18 | 104 ± 13 | 106 ± 5.2 |
| CC(C)CN(CC(O)C(Cc1ccccc1)NC(=O)OC1CCOC1)S(=O)(=O)c1ccc(N)cc1 (stereo not drawn) [Amprenavir (agenerase)] | 96.3 ± 11 | 99.1 | 85.6 ± 4.6 | 104 | 103 ± 7.5 | 115 | 56.8 ± 3.1 | 78.8 ± 8.7 | 112 ± 25 |
| COCCCCC(=NOCCN)c1ccc(C(F)(F)F)cc1.O=C(O)C=CC(=O)O [Fluvoxamine maleate] | 120 ± 4.3 | 111 | 90.71 ± 0.25 | 93 | 94.6 ± 7.2 | 67.7 | 84.9 ± 8.5 | 69.3 ± 19 | 107 ± 4.1 |
| CCC(C(C)O)n1ncn(-c2ccc(N3CCN(c4ccc(OCC5COC(Cn6cncn6)(c6ccc(F)cc6F)C5)cc4)CC3)cc2)c1=O (stereo not drawn) [Posaconazole] | 123 ± 2.6 | 78 | 59.1 ± 18 | 64.1 | 79.9 ± 3.4 | 94.5 | 74.8 ± 6.6 | 86.8 ± 13 | 105 ± 18 |
| NC(N)=NS(=O)(=O)c1ccc(N)cc1 [Sulfaguanidine] | 99.8 ± 16 | 135 | 88.6 ± 12 | 86.1 | 108 ± 7.2 | 135 | 85.4 ± 6.9 | 116 ± 6.5 | 118 ± 2.4 |
| CCCCN1CCCCC1C(=O)Nc1c(C)cccc1C.Cl (stereo not drawn) [Bupivacaine HCl] | 145 ± 30 | 128 | 104 ± 14 | 120 | 106 ± 2.1 | 169 | 89 ± 16 | 111 ± 7.6 | 117 ± 12 |
| CCNC1CN(CCCOC)S(=O)(=O)c2sc(S(N)(=O)=O)cc21 (stereo not drawn) [Brinzolamide] | 108 ± 12 | 142 | 97.6 ± 15 | 139 | 132 ± 16 | 100 | 88.17 ± 0.49 | 104 ± 12 | 96.6 ± 7.1 |
| COc1ccccc1Oc1c(NS(=O)(=O)c2ccc(C(C)(C)C)cc2)nc(-c2ncccn2)nc1OCCO [Bosentan] | 110 ± 16 | 95.1 | 71.1 ± 21 | 86.4 | 83.7 ± 5.7 | 104 | 111 ± 2.8 | 114 ± 36 | 114 ± 3.2 |
| O=c1ncnc2[nH][nH]cc1-2 [Allopurinol] | 111 ± 8.6 | 132 | 94.3 ± 13 | 110 | 98.9 ± 12 | 103 | 84.5 ± 3.3 | 97.49 ± 0.5 | 122 ± 8.1 |
| CCCC1CC(C(=O)NC(C(C)Cl)C2OC(SC)C(O)C(O)C2O)N(C)C1.Cl (stereo not drawn) [Clindamycin HCl] | 101 ± 7.5 | 122 | 99.45 ± 0.17 | 104 | 88.2 ± 19 | 142 | 117 ± 2.3 | 106 ± 33 | 122 ± 2.6 |
| COc1c2occc2cc2ccc(=O)oc12 [8-Methoxypsoralen] | 116 ± 17 | 147 | 99.5 ± 6.5 | 104 | 121 ± 13 | 122 | 106.6 ± 0.24 | 101 ± 17 | 97.9 ± 1.8 |
| Cc1cncc(CN2CCC(=C3c4ccc(Cl)cc4CCc4cccnc43)CC2)c1.O=C(O)C=CC(=O)O [Rupatadine Fumarate] | 89.8 ± 4.1 | 87.7 | 42 ± 3 | 70.2 | 58.2 ± 9.9 | 109 | 63.1 ± 3.4 | 78 ± 7.6 | 81.2 ± 3.8 |
| O=C1CCC(N2C(=O)c3ccccc3C2=O)C(=O)N1 (stereo not drawn) [Thalidomide] | 144 ± 7.8 | 129 | 101 ± 4.3 | 103 | 129 ± 15 | 114 | 102 ± 4.3 | 103 ± 19 | 145 ± 15 |
| Cl.Cl.NCCc1cnc[nH]1 [Histamine 2HCl] | 118 ± 14 | 129 | 105 ± 8.2 | 105 | 124 ± 16 | 111 | 87.8 ± 4.6 | 81.3 ± 5.9 | 122 ± 5.2 |
| C=CC1=C(C(=O)O)N2C(=O)C(NC(=O)C(=NO)c3csc(N)n3)C2SC1 (stereo not drawn) [Cefdinir] | 96.2 ± 11 | 138 | 107 ± 6.3 | 120 | 130 ± 4.8 | 121 | 96.6 ± 12 | 98.1 ± 22 | 114 ± 8 |
| C=C1CCC(O)CC1=CC=C1CCCC2(C)C1CCC2C(C)C=CC(C)C(C)C (stereo not drawn) [Vitamin D2 (Ergocalciferol)] | 118 ± 26 | 101 | 61.9 ± 14 | 95.2 | 58.8 ± 16 | 77.9 | 65.5 ± 2.4 | 40.7 ± 13 | 89.1 ± 10 |
| O=C(NC(Cc1cc(=O)[nH]c2ccccc12)C(=O)O)c1ccc(Cl)cc1 (stereo not drawn) [Rebamipide] | 92.4 ± 31 | 129 | 88.63 ± 0.71 | 97 | 117 ± 5.6 | 102 | 100 ± 6.4 | 86.2 ± 10 | 115 ± 8.9 |
| CC1(C)OC2COC3(COS(N)(=O)=O)OC(C)(C)OC3C2O1 (stereo not drawn) [Topiramate] | 103 ± 19 | 128 | 95.2 ± 20 | 138 | 133 ± 1.9 | 115 | 78.8 ± 6.2 | 105 ± 16 | 110 ± 5.4 |
| CC/C(=C(\c1ccccc1)c1ccc(OCCN(C)C)cc1)c1ccccc1 [Tamoxifen] | 39.1 ± 8.5 | 139 | 58.5 ± 44 | 120 | 82.5 ± 42 | 88.8 | 74.5 ± 15 | 70.4 ± 0.76 | 123 ± 9.1 |
| COc1cc2c(cc1OC)C(=O)C(CC1CCN(Cc3ccccc3)CC1)C2.Cl (stereo not drawn) [Donepezil HCl] | 137 ± 8.8 | 89.9 | 113 ± 5 | 106 | 152.6 ± 0.61 | 147 | 66.1 ± 6.9 | 86.1 ± 4 | 107 ± 14 |
| CC(=O)N1CCN(c2ccc(OCC3COC(Cn4ccnc4)(c4ccc(Cl)cc4Cl)O3)cc2)CC1 (single isomer, unassigned; (+)) [(+)-Ketoconazole] | 151 ± 55 | 119 | 29.5 ± 5.5 | 87.9 | 98.9 ± 9.7 | 103 | 44.6 ± 2.7 | 134 ± 9.5 | 94.8 ± 11 |
